Where “and” joins values, the source holds several entries; their conditions need not be identical. Identical values can stand only once. Hit rate of the full screen: of about 5,500 compounds, about 2,000 (36%) were called active. Roughly 18% stayed inconclusive and do not appear here. Rule as the data show it: active = normalized growth mostly below about 0.91 (no sharp cut-off); inconclusive = no clear call, values can overlap the other calls; inactive = mostly above about 0.92. Some of the results follow.
Experiment: chemical genetic growth profiling, strain panel (AID 1159580);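 also: tested at 20 µM; growth read once vehicle control cultures reached saturation at 30 °C; 1 = growth at the plate median or of vehicle wells; lower values mean less growth of the strain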
Details: growth OD
[1] = S. cerevisiae deletion strains, locus YDR150W, strain NUM1, hits give low values
[2] = S. cerevisiae deletion strains, locus YGR229C, strain SMI1, hits give low values
[3] = S. cerevisiae deletion strains, locus YJR075W, strain HOC1, hits give low values
[4] = S. cerevisiae deletion strains, locus YMR263W, strain SAP30, hits give low values
[5] = S. cerevisiae deletion strains, locus YNL153C, strain GIM3, hits give low values
[6] = S. cerevisiae deletion strains, locus YPL241C, strain CIN2, hits give low values

Measured: normalized growth

CN(C)c1ccc(O)c2c1C[C@H]1C[C@H]3[C@H](N(C)C)C(=O)C(C(N)=O)=C(O)[C@@]3(O)C(=O)C1=C2O
inactive: S. cerevisiae deletion strains, locus YAL013W, strain DEP1, hits give low values 0.988 | S. cerevisiae deletion strains, locus YBR021W, strain FUR4, hits give low values 0.915 | S. cerevisiae deletion strains, locus YBR229C, strain ROT2, hits give low values 0.947 | S. cerevisiae deletion strains, locus YCL029C, strain bik1, hits give low values 0.992 | S. cerevisiae deletion strains, locus YDL035C, strain GPR1, hits give low values 0.963 | S. cerevisiae deletion strains, locus YDL074C, strain BRE1, hits give low values 1 | S. cerevisiae deletion strains, locus YDL101C, strain DUN1, hits give low values 0.969 | S. cerevisiae deletion strains, locus YDL134C, strain PPH21, hits give low values 0.976 | S. cerevisiae deletion strains, locus YDL185W, strain tfp1, hits give low values 0.983 | S. cerevisiae deletion strains, locus YDL192W, strain arf1, hits give low values 0.962 | S. cerevisiae deletion strains, locus YDR101C, strain arx1, hits give low values 1 | [1] 0.975 | S. cerevisiae deletion strains, locus YDR162C, strain NBP2, hits give low values 0.964 | S. cerevisiae deletion strains, locus YDR318W, strain mcm21, hits give low values 0.996 | S. cerevisiae deletion strains, locus YDR388W, hits give low values 0.997 | S. cerevisiae deletion strains, locus YDR502C, strain sam2, hits give low values 0.986 | S. cerevisiae deletion strains, locus YEL061C, strain CIN8, hits give low values 0.984 | S. cerevisiae deletion strains, locus YER110C, hits give low values 0.974 | S. cerevisiae deletion strains, locus YER155C, strain BEM2, hits give low values 1.03 | S. cerevisiae deletion strains, locus YER167W, strain BCK2, hits give low values 0.984 | S. cerevisiae deletion strains, locus YGL078C, strain dbp3, hits give low values 0.974 | S. cerevisiae deletion strains, locus YGL086W, strain mad1, hits give low values 0.98 | S. cerevisiae deletion strains, locus YGL248W, strain PDE1, hits give low values 0.974 | S. cerevisiae deletion strains, locus YGR078C, strain PAC10, hits give low values 0.966 | S. cerevisiae deletion strains, locus YGR135W, strain pre9, hits give low values 0.974 | [2] 0.987 | S. cerevisiae deletion strains, locus YGR252W, strain gcn5, hits give low values 0.802 | S. cerevisiae deletion strains, locus YHR030C, strain SLT2, hits give low values 0.992 | S. cerevisiae deletion strains, locus YHR079C, strain IRE1 (second series), hits give low values 1 | S. cerevisiae deletion strains, locus YHR079C, strain IRE1, hits give low values 1.01 | S. cerevisiae deletion strains, locus YHR094C, strain hxt1, hits give low values 1.01 | S. cerevisiae deletion strains, locus YHR129C, strain ARP1, hits give low values 0.99 | S. cerevisiae deletion strains, locus YHR200W, strain rpn10, hits give low values 0.989 | S. cerevisiae deletion strains, locus YIL066C, strain RNR3, hits give low values 0.96 | S. cerevisiae deletion strains, locus YIL073C, strain SPO22, hits give low values 0.959 | S. cerevisiae deletion strains, locus YIL125W, strain kgd1, hits give low values 0.979 | S. cerevisiae deletion strains, locus YIR030C, strain dcg1, hits give low values 0.987 | S. cerevisiae deletion strains, locus YJL095W, strain BCK1, hits give low values 0.986 and 0.993 | S. cerevisiae deletion strains, locus YJL134W, strain LCB3, hits give low values 0.981 | S. cerevisiae deletion strains, locus YJL168C, strain set2, hits give low values 0.995 | S. cerevisiae deletion strains, locus YJL187C, strain SWE1 (second series), hits give low values 0.966 | S. cerevisiae deletion strains, locus YJR043C, strain POL32, hits give low values 0.992 | S. cerevisiae deletion strains, locus YJR066W, strain TOR1, hits give low values 0.941 | [3] 1 | S. cerevisiae deletion strains, locus YKL009W, strain mrt4, hits give low values 0.974 | S. cerevisiae deletion strains, locus YKL068W, hits give low values 0.995 | S. cerevisiae deletion strains, locus YKL085W, strain MDH1 (second series), hits give low values 0.982 | S. cerevisiae deletion strains, locus YKL085W, strain MDH1, hits give low values 0.982 | S. cerevisiae deletion strains, locus YKL190W, strain CNB1, hits give low values 0.998 | S. cerevisiae deletion strains, locus YKR001C, strain vps1, hits give low values 0.966 | S. cerevisiae deletion strains, locus YLR039C, strain RIC1, hits give low values 0.937 | S. cerevisiae deletion strains, locus YLR058C, strain SHM2, hits give low values 0.957 | S. cerevisiae deletion strains, locus YLR102C, strain apc9, hits give low values 0.989 | S. cerevisiae deletion strains, locus YLR113W, strain HOG1, hits give low values 1.01 | S. cerevisiae deletion strains, locus YLR262C, strain YPT6, hits give low values 0.895 | S. cerevisiae deletion strains, locus YLR268W, strain sec22, hits give low values 1.04 | S. cerevisiae deletion strains, locus YLR330W, strain CHS5, hits give low values 0.989 | S. cerevisiae deletion strains, locus YLR342W, strain FKS1 (second series), hits give low values 0.851 | S. cerevisiae deletion strains, locus YLR371W, strain rom2, hits give low values 0.98 | S. cerevisiae deletion strains, locus YLR418C, strain cdc73, hits give low values 0.909 | S. cerevisiae deletion strains, locus YML016C, strain PPZ1, hits give low values 0.974 | S. cerevisiae deletion strains, locus YML032C, strain rad52, hits give low values 1 | S. cerevisiae deletion strains, locus YML124C, strain tub3, hits give low values 0.991 | S. cerevisiae deletion strains, locus YMR078C, strain ctf18, hits give low values 0.993 | S. cerevisiae deletion strains, locus YMR223W, strain ubp8, hits give low values 0.934 | [4] 0.991 | S. cerevisiae deletion strains, locus YMR307W, strain GAS1, hits give low values 0.879 | S. cerevisiae deletion strains, locus YNL067W, strain RPL9B, hits give low values 1 | S. cerevisiae deletion strains, locus YNL128W, strain TEP1, hits give low values 0.922 | [5] 0.985 | S. cerevisiae deletion strains, locus YNL183C, strain NPR1, hits give low values 0.968 | S. cerevisiae deletion strains, locus YNL233W, strain BNI4, hits give low values 1 | S. cerevisiae deletion strains, locus YNL250W, strain rad50, hits give low values 0.975 | S. cerevisiae deletion strains, locus YNL271C, strain bni1, hits give low values 0.989 | S. cerevisiae deletion strains, locus YNL298W, strain CLA4, hits give low values 0.987 | S. cerevisiae deletion strains, locus YNL307C, strain MCK1, hits give low values 0.997 | S. cerevisiae deletion strains, locus YNL322C, strain KRE1, hits give low values 0.993 | S. cerevisiae deletion strains, locus YNR052C, strain pop2, hits give low values 0.978 | S. cerevisiae deletion strains, locus YOL006C, strain TOP1, hits give low values 0.887 | S. cerevisiae deletion strains, locus YOL012C, strain htz1 0.571 | S. cerevisiae deletion strains, locus YOL147C, strain pex11, hits give low values 0.994 | S. cerevisiae deletion strains, locus YOR061W, strain CKA2, hits give low values 0.967 | S. cerevisiae deletion strains, locus YOR069W, strain VPS5, hits give low values 0.985 | S. cerevisiae deletion strains, locus YOR136W, strain idh2, hits give low values 0.978 | S. cerevisiae deletion strains, locus YOR144C, strain elg1, hits give low values 0.996 | S. cerevisiae deletion strains, locus YOR184W, strain ser1, hits give low values 0.985 | S. cerevisiae deletion strains, locus YOR231W, strain MKK1, hits give low values 1.01 | S. cerevisiae deletion strains, locus YOR316C, strain cot1, hits give low values 0.998 | S. cerevisiae deletion strains, locus YPL055C, strain LGE1, hits give low values 0.958 | [6] 0.981 | S. cerevisiae deletion strains, locus YPL256C, strain CLN2, hits give low values 1.01 | S. cerevisiae deletion strains, locus YPR119W, strain clb2, hits give low values 0.996 | S. cerevisiae deletion strains, locus YPR141C, strain kar3, hits give low values 0.997 | S. cerevisiae deletion strains, locus YPR163C, strain tif3, hits give low values 0.99 | S. cerevisiae deletion strains, locus YPR167C, strain met16, hits give low values 1 | S. cerevisiae deletion strains, strain wtn01, hits give low values 1.02 | S. cerevisiae strains, strain wild type, hits give low values 0.981

CC1c2cccc(O)c2C(O)=C2C(=O)C3(O)C(O)=C(C(N)=O)C(=O)C(N(C)C)C3C(O)C21 (stereo unspecified)
inactive: S. cerevisiae deletion strains, locus YAL040C, strain CLN3, hits give low values 0.944 | S. cerevisiae deletion strains, locus YCL061C, strain MRC1 (second series), hits give low values 0.966 | [1] 0.983 | S. cerevisiae deletion strains, locus YDR363W, strain ESC2, hits give low values 0.936 | S. cerevisiae deletion strains, locus YER002W, strain NOP16, hits give low values 0.989 | [3] 0.971 | [4] 0.986 | [5] 0.891 | S. cerevisiae deletion strains, locus YNL175C, strain NOP13, hits give low values 0.993 | S. cerevisiae deletion strains, locus YNL197C, strain WHI3, hits give low values 1.02 | S. cerevisiae deletion strains, locus YNL224C, strain SQS1, hits give low values 0.989 | S. cerevisiae deletion strains, locus YOR083W, strain WHI5 (second series), hits give low values 0.977 | [6] 0.974
active: [2] 0.835

Source: PubChem BioAssay AID1159580 (chemical genetic matrix, 2015)
